From paper PMC11006913
Numbering of substitutions follows the chain as printed.

Columns and labels:
Test in all cases: PBM; 200 nM protein, PBS
Conditions in all cases: dsDNA, one strand shown
VENTX [1] = biological target: T1, VENTX (Homo sapiens, UniProt O95231 78-163, R121Q)
T1 sequence: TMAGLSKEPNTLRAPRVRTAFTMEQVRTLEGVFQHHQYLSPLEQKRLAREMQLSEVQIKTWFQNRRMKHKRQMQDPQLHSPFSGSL

HOXA4 [2] = biological target: HOXA4 (Homo sapiens, UniProt Q00056 201-287, W262R)
VENTX [3] = biological target: T2, VENTX (Homo sapiens, UniProt O95231 78-163)
T2 sequence: T1 sequence with Q44R

VENTX [4] = biological target: T3, VENTX (Homo sapiens, UniProt O95231 78-163, Y115F)
T3 sequence: T1 sequence with Y38F, Q44R

HOXA4 [5] = biological target: HOXA4 (Homo sapiens, UniProt Q00056 201-287, R217L)
Sequence of HOXA4 (Homo sapiens, UniProt Q00056 201-287, R217L) (Q00056 201-287 R217L): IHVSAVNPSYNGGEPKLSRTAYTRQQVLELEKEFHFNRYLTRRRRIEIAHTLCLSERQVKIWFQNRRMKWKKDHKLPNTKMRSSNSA

HOXA4 [6] = biological target: HOXA4 (Homo sapiens, UniProt Q00056 201-287)
Sequence of HOXA4 (Homo sapiens, UniProt Q00056 201-287) (Q00056 201-287): as the sequence (Q00056 201-287 R217L) above, with L17R counted along it

HOXA4 [7] = biological target: HOXA4 (Homo sapiens, UniProt Q00056 201-287, W262F)
Sequence of HOXA4 (Homo sapiens, UniProt Q00056 201-287, W262F) (Q00056 201-287 W262F): as the sequence (Q00056 201-287 R217L) above, with L17R, W62F counted along it

HOXB9 [8] = biological target: HOXB9 (Homo sapiens, UniProt P17482 171-250, T197M)
Sequence of HOXB9 (Homo sapiens, UniProt P17482 171-250, T197M) (P17482 171-250 T197M): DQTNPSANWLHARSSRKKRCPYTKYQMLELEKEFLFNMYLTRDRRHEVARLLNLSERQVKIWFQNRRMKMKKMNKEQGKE

HOXC9 [9] = biological target: HOXC9 (Homo sapiens, UniProt P31274 178-260, K195R)
Sequence of HOXC9 (Homo sapiens, UniProt P31274 178-260, K195R) (P31274 178-260 K195R): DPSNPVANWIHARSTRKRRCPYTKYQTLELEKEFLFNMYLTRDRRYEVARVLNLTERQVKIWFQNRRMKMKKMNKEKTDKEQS

HOXA7 [10] = biological target: HOXA7 (Homo sapiens, UniProt P31268 116-202)
Sequence of HOXA7 (Homo sapiens, UniProt P31268 116-202) (P31268 116-202): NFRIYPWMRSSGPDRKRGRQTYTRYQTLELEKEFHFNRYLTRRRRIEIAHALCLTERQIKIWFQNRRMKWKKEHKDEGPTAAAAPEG

HOXB6 [11] = biological target: HOXB6 (Homo sapiens, UniProt P17509 132-218, K202E)
Sequence of HOXB6 (Homo sapiens, UniProt P17509 132-218, K202E) (P17509 132-218 K202E): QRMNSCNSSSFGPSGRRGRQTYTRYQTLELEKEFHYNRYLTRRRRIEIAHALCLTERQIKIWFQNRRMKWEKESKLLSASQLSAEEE

HOXA2 [12] = biological target: HOXA2 (Homo sapiens, UniProt O43364 129-215, R185T)
Sequence of HOXA2 (Homo sapiens, UniProt O43364 129-215, R185T) (O43364 129-215 R185T): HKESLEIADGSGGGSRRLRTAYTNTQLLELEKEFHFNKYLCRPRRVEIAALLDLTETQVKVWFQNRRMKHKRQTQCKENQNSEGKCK

HOXB9 [13] = biological target: HOXB9 (Homo sapiens, UniProt P17482 171-250)
Sequence of HOXB9 (Homo sapiens, UniProt P17482 171-250) (P17482 171-250): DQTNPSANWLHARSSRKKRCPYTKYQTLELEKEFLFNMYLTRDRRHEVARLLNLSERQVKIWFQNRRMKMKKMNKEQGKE

HOXC9 [14] = biological target: HOXC9 (Homo sapiens, UniProt P31274 178-260)
Sequence of HOXC9 (Homo sapiens, UniProt P31274 178-260) (P31274 178-260): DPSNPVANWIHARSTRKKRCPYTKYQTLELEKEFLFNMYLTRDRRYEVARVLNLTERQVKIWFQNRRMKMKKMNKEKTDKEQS

HOXC9 [15] = biological target: HOXC9 (Homo sapiens, UniProt P31274 178-260, R193K)
Sequence of HOXC9 (Homo sapiens, UniProt P31274 178-260, R193K) (P31274 178-260 R193K): as the sequence (P31274 178-260) above, with R16K counted along it

HOXA2 [16] = biological target: HOXA2 (Homo sapiens, UniProt O43364 129-215, R185K)
Sequence of HOXA2 (Homo sapiens, UniProt O43364 129-215, R185K) (O43364 129-215 R185K): as the sequence (O43364 129-215 R185T) above, with T57K counted along it

HOXC10 = HOXC10 (Homo sapiens, UniProt Q9NYD6 254-340, K271E)
Sequence of HOXC10 (Q9NYD6 254-340 K271E): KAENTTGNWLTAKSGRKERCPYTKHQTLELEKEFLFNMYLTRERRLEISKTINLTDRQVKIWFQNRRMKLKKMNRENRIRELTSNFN

HOXB9 [17] = biological target: HOXB9 (Homo sapiens, UniProt P17482 171-250, R186Q)
Sequence of HOXB9 (Homo sapiens, UniProt P17482 171-250, R186Q) (P17482 171-250 R186Q): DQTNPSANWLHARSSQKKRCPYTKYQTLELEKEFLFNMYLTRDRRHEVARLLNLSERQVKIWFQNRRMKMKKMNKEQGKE

HOXC9 [18] = biological target: HOXC9 (Homo sapiens, UniProt P31274 178-260, R222W)
Sequence of HOXC9 (Homo sapiens, UniProt P31274 178-260, R222W) (P31274 178-260 R222W): as the sequence (P31274 178-260) above, with R45W counted along it

HOXA2 [19] = biological target: HOXA2 (Homo sapiens, UniProt O43364 129-215, Y150S)
Sequence of HOXA2 (Homo sapiens, UniProt O43364 129-215, Y150S) (O43364 129-215 Y150S): as the sequence (O43364 129-215 R185T) above, with Y22S, T57R counted along it

HOXA7 [20] = biological target: HOXA7 (Homo sapiens, UniProt P31268 116-202, W177C)
Sequence of HOXA7 (Homo sapiens, UniProt P31268 116-202, W177C) (P31268 116-202 W177C): as the sequence (P31268 116-202) above, with W62C counted along it

HOXA2 [21] = biological target: HOXA2 (Homo sapiens, UniProt O43364 129-215)
Sequence of HOXA2 (Homo sapiens, UniProt O43364 129-215) (O43364 129-215): as the sequence (O43364 129-215 R185T) above, with T57R counted along it

HOXB6 [22] = biological target: HOXB6 (Homo sapiens, UniProt P17509 132-218)
Sequence of HOXB6 (Homo sapiens, UniProt P17509 132-218) (P17509 132-218): as the sequence (P17509 132-218 K202E) above, with E71K counted along it

Sequence of HOXA4 (Homo sapiens, UniProt Q00056 201-287, W262R) (Q00056 201-287 W262R): as the sequence (Q00056 201-287 R217L) above, with L17R, W62R counted along it

Sequence: GGGAGGAC
- binding signal (VENTX [1]): 8.23 upbm affinity estimate (log intensity, higher = more binding, comparable within an allelic series)
- binding signal (HOXA4 [2]): 9.79 upbm affinity estimate (log intensity, higher = more binding, comparable within an allelic series)
- binding signal (VENTX [3]): 8.18 upbm affinity estimate (log intensity, higher = more binding, comparable within an allelic series)
- binding signal (VENTX [4]): 8.28 upbm affinity estimate (log intensity, higher = more binding, comparable within an allelic series)
- binding signal (HOXA4 [5]): 9.91 upbm affinity estimate (log intensity, higher = more binding, comparable within an allelic series)
- binding signal (HOXA4 [6]): 10.1 upbm affinity estimate (log intensity, higher = more binding, comparable within an allelic series)
- binding signal (HOXA4 [7]): 9.92 upbm affinity estimate (log intensity, higher = more binding, comparable within an allelic series)

Sequence: CCATTAAC
- binding signal (VENTX [1]): 12.1 upbm affinity estimate (log intensity, higher = more binding, comparable within an allelic series)
- binding signal (HOXB9 [8]): 9.99 upbm affinity estimate (log intensity, higher = more binding, comparable within an allelic series)
- binding signal (HOXA4 [2]): 10.6 upbm affinity estimate (log intensity, higher = more binding, comparable within an allelic series)
- binding signal (HOXC9 [9]): 12.7 upbm affinity estimate (log intensity, higher = more binding, comparable within an allelic series)
- binding signal (VENTX [3]): 12.6 upbm affinity estimate (log intensity, higher = more binding, comparable within an allelic series)
- binding signal (HOXA7 [10]): 11.5 upbm affinity estimate (log intensity, higher = more binding, comparable within an allelic series)
- binding signal (VENTX [4]): 11.7 upbm affinity estimate (log intensity, higher = more binding, comparable within an allelic series)
- binding signal (HOXB6 [11]): 10.1 upbm affinity estimate (log intensity, higher = more binding, comparable within an allelic series)
- binding signal (HOXA2 [12]): 12.1 upbm affinity estimate (log intensity, higher = more binding, comparable within an allelic series)
- binding signal (HOXA4 [5]): 12 upbm affinity estimate (log intensity, higher = more binding, comparable within an allelic series)
- binding signal (HOXB9 [13]): 11.7 upbm affinity estimate (log intensity, higher = more binding, comparable within an allelic series)
- binding signal (HOXC9 [14]): 12.7 upbm affinity estimate (log intensity, higher = more binding, comparable within an allelic series)
- binding signal (HOXC9 [15]): 12.7 upbm affinity estimate (log intensity, higher = more binding, comparable within an allelic series)
- binding signal (HOXA2 [16]): 13.1 upbm affinity estimate (log intensity, higher = more binding, comparable within an allelic series)
- binding signal (HOXA4 [6]): 13.8 upbm affinity estimate (log intensity, higher = more binding, comparable within an allelic series)
- binding signal (HOXC10): 11.9 upbm affinity estimate (log intensity, higher = more binding, comparable within an allelic series)
- binding signal (HOXB9 [17]): 11.6 upbm affinity estimate (log intensity, higher = more binding, comparable within an allelic series)
- binding signal (HOXC9 [18]): 11 upbm affinity estimate (log intensity, higher = more binding, comparable within an allelic series)
- binding signal (HOXA2 [19]): 10.7 upbm affinity estimate (log intensity, higher = more binding, comparable within an allelic series)
- binding signal (HOXA7 [20]): 8.86 upbm affinity estimate (log intensity, higher = more binding, comparable within an allelic series)
- binding signal (HOXA4 [7]): 11.5 upbm affinity estimate (log intensity, higher = more binding, comparable within an allelic series)
- binding signal (HOXA2 [21]): 12 upbm affinity estimate (log intensity, higher = more binding, comparable within an allelic series)
- binding signal (HOXB6 [22]): 12 upbm affinity estimate (log intensity, higher = more binding, comparable within an allelic series)
